Data as given in ChEMBL document CHEMBL3988442, “University of Dundee, Small-Polar-MMV Screening Library” (2021).
The campaign covered roughly 48,000 compounds. About 13,000 (27%) showed an effect of 50% or more. The list shows a part of the results.

System: Wolbachia pipientis
Test: Anti-Wolbachia Cell-Based Screen
Type: functional
Set-up: scale not given: in the data most compounds retested in dose-response had high values
Settings: 5 µM

| SMILES | Percent Effect [%] |
| --- | --- |
| O=C(O)CCc1cc2n(n1)CCCN(C(=O)c1ccc(Cl)s1)C2 | -14.6 |
| CC(=O)Nc1nc(C(=O)NCc2ccc(N3CCCCCC3)nc2)cs1 | 26.65 |
| O=C(Cc1cccc(F)c1)NCCNCc1ccc2c(c1)CCO2 | -2.552 |
| CC[C@H](C)Cn1nc(C2CCNCC2)n(Cc2ccccc2)c1=O | -2.943 |
| CCC(=O)N1CCN(C(=O)c2ccc(COC)o2)[C@H]2CS(=O)(=O)C[C@H]21 | 2.835 |
| O=C(NC[C@H]1OC[C@@H](NCc2ccccc2)[C@@H]1O)Nc1ccccc1 | -15.87 |
| CC(C)c1nnc2n1CCN(Cc1csc(CC(=O)N(C)C)n1)C2 | -25.19 |
| Cc1cc(CN2CCc3nc(N4CCOCC4)nc(O)c3CC2)c(C)s1 | 112.9 |
| CCc1nc(CN2CCCC(NCc3cc(C)no3)C2)no1 (stereo not drawn) | 2.816 |
| O=C(O)c1coc(COc2cccc(F)c2)n1 | 4.925 |
| Cc1cnn(-c2cccc(N3CCCC3)n2)c1 | 2.122 |
| CC(=O)N1CCN(Cc2ccsc2)CC2(CC(=O)N(C)C2)C1.O=C(O)C(F)(F)F (stereo not drawn) | 101.7 |
| CNC(=O)c1cccc(Nc2cnn(C)c2)c1 | -6.81 |
| COCCCNC(=O)NCc1ccc(N2CCOC(C)C2)nc1 (stereo not drawn) | -2.359 |
| COCc1cccc(NC(C)C(=O)N(C)Cc2ccccc2)c1 (stereo not drawn) | -9.622 |
| CC(C)CN1CCCn2nc(CNC(=O)CN3CCOC3=O)cc2C1 | 1.752 |
| O=C(c1coc(-c2ccccc2)n1)N1CCCCC1 | -26.2 |
| CS(=O)(=O)N1CCC(C(=O)NC(Cc2ccsc2)c2ccccn2)CC1 (stereo not drawn) | -12.55 |
| O=C(NCCNc1ncccn1)c1ccc(Cl)s1 | 24.49 |
| COCc1ccc(CN[C@H]2C[C@@H](Cc3cc(CCO)on3)C2(C)C)o1 | -18.1 |
| OC(CN1CCN(CC2CCCCC2)CC1)c1ccccc1 (stereo not drawn) | 21.16 |
| CN1CCCC1CCNC(=O)Nc1ccccc1 (stereo not drawn) | 124.8 |
| COc1ncccc1CNC(=O)N1CCC(CN2CCOCC2)CC1 | -11.8 |
| Cc1noc(-c2ccc(N[C@H]3CCCCNC3=O)nc2)n1 | -0.1994 |
| CCCSc1ccccc1NC(=O)N1CCC(N2CCSCC2)CC1 | -2.644 |
| Cc1cc(F)ccc1OC1(C(=O)O)CCN(Cc2c[nH]cn2)CC1 | -1.435 |
| O=C(CN1CCOC(Cn2cccn2)C1)Nc1nncs1 (stereo not drawn) | -3.509 |

| SMILES | Percent Effect [%] |
| --- | --- |
| O=C(O)C(F)(F)F.O=C(O)C(F)(F)F.O=C(O)C(F)(F)F.c1cncc(CN2CC[C@@H]3O[C@H](COCCN4CCCC4)CC[C@@H]32)c1 | 86.61 |
| COc1cc2c(cc1OC)S(=O)(=O)N(Cc1ccc(C)cc1)C2=O | -15.41 |
| CCOCC(=O)N1CC[C@H]2[C@@H]1CCC(=O)N2Cc1csc(C)n1 | 22.07 |
| COc1ccccc1OCCNc1snc(Cl)c1C#N | -4.663 |
| O=C(C1CCOC1)N1CCN(Cc2ccncc2)c2ncccc2C1 (stereo not drawn) | 109.7 |
| CCCN1CCN(C(=O)Cn2nc(C(F)(F)F)c(Br)c2C2CC2)CC1 | 112.9 |
| COCCc1noc(Cn2c(=O)[nH]c3ccccc32)n1 | 95.59 |
| CCC(CC)(CC)NC(=O)Nc1nnc(-c2ccccn2)s1 | -4.465 |
| CCc1nc(CNc2ccc(C(=O)N3CCSCC3)cc2C)no1 | 92.2 |
| Cc1cccc(CN2CCn3cc(CNC(=O)CC4CC4)nc3C2)n1 | 3.137 |
| FC1(F)CCN(Cc2cccnc2)CC12CCN(c1cnccn1)C2.O=C(O)C(F)(F)F.O=C(O)C(F)(F)F.O=C(O)C(F)(F)F (stereo not drawn) | 109.7 |
| COC(=O)c1ccc(Cl)c(NS(=O)(=O)c2cnn(C)c2)c1 | -1.605 |
| CCC(NC(=O)c1coc(COc2cccc(F)c2F)n1)C(=O)NC (stereo not drawn) | -19.24 |
| C=Cc1cccc(CN2CCCn3nc(CNS(C)(=O)=O)cc3C2)c1 | 10.79 |
| Cn1cccc1C(=O)NCc1cn2c(n1)CN(S(=O)(=O)C1CC1)CC2 | -2.289 |
| N[C@H]1CN(C(=O)CCC(F)(F)F)C[C@@H]1c1ccccc1 | 7.576 |
| CC(=O)N1CCCC1C(=O)NCCOc1cc(C)cc(C)c1 (stereo not drawn) | 2.584 |
| CN(C)c1nc2c(c(N3CCCC4(CC3)CNC(=O)O4)n1)CCCC2 (stereo not drawn) | 98.47 |
| CC(C)c1cc(NC(=O)CNC2CCCN(c3cccnn3)C2)on1 (stereo not drawn) | 100.2 |
| N#Cc1ccnc(N2CCN(CC(O)c3cc(F)ccc3F)CC2)c1 (stereo not drawn) | -0.2819 |
| C[C@@H](NCc1cccc(Cl)c1)c1onc(-c2ccccc2)c1C(=O)O | -2.837 |
| O=C(NC1CCN(Cn2nc(-c3ccccc3)oc2=O)CC1)C1CC1 | 15.64 |
| COc1ccc(-c2nonc2N)cc1 | 116.2 |
| CCc1cnc(N2CCc3ncnc(N4CCN(C)CC4)c3CC2)nc1.O=C(O)C(F)(F)F | -0.8279 |
| CC(C)c1cc(CNC(=O)NCc2cccc(N3CC=CC3)c2)on1 | 1.94 |
| Cc1cc(C)n(CC2CCCN2C(=O)c2ccnc(N(C)C)c2)n1 (stereo not drawn) | 141.4 |
